Results reported in PubChem BioAssay (NCI).
About 79,000 compounds went through this panel and 15% of them were active in at least one assay; those are over-represented in the sample as a whole. Activity calls are given as the source filed them. No stated cut-off is given here; in the data, active means growth inhibition above about 70%; inactive means the rest.

Key:
[1] = NCI Yeast Anticancer Drug Screen. Data for the mec2-1 strain (AID 157); settings: S. cerevisiae mec2-1 strain, stronger effect = higher value
Summary of the method: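 Each compound was tested on mec2-1 yeast, a strain altered in DNA damage repair or cell cycle control. Growth inhibition is reported relative to vehicle.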

[2] = NCI Yeast Anticancer Drug Screen. Data for the rad14 strain (AID 159);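 further: 0% = growth of vehicle-treated control cultures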; settings: S. cerevisiae rad14 strain growth inhibition, stronger effect = higher value
Summary of the method: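 A mutant yeast strain defective in DNA damage repair is treated with compound; inhibition of its growth is scored against untreated, vehicle-exposed cultures.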

[3] = NCI Yeast Anticancer Drug Screen. Data for the sgs1 mgt1 strain (AID 161);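 further: 0% = growth of cultures given vehicle only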; settings: S. cerevisiae sgs1 mgt1 strain, stronger effect = higher value
Summary of the method: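 Test agents were incubated with a DNA-repair-mutant yeast strain. Growth was then read and compared against vehicle-treated controls.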

[4] = NCI Yeast Anticancer Drug Screen. Data for the CLN2oe strain (AID 163);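 further: 0% = growth of vehicle-only control cultures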; settings: S. cerevisiae CLN2oe strain, stronger effect = higher value
Summary of the method: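 First, the altered yeast strain was treated with each compound; second, its growth was measured; finally, inhibition was derived by comparison with vehicle controls.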

[5] = NCI Yeast Anticancer Drug Screen. Data for the cln2 rad14 strain (AID 165);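 further: 0% = growth equal to vehicle treated cultures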; settings: S. cerevisiae cln2 rad14 strain, stronger effect = higher value
Summary of the method: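 Test compounds were added to cln2 rad14 yeast cultures; inhibition of growth was then determined by comparison with vehicle treatment.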

[6] = NCI Yeast Anticancer Drug Screen. Data for the bub3 strain (AID 167); settings: S. cerevisiae bub3 mutant strain, stronger effect = higher value
Summary of the method: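 Steps: expose the mutant yeast strain to compound; grow alongside vehicle-treated cultures; measure growth; express inhibition against the vehicle cultures.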

[7] = NCI Yeast Anticancer Drug Screen. Data for the wt2 strain (AID 169);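 further: 0% = growth of vehicle-treated yeast cultures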; settings: S. cerevisiae wt2 strain growth inhibition, stronger effect = higher value
Summary of the method: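 The panel's yeast strains carry defined changes in DNA repair or cell cycle genes. Each strain is grown with compound, and growth loss is scored relative to vehicle.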

[8] = NCI Yeast Anticancer Drug Screen. Data for the mlh1 strain (AID 171);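 further: 0% = growth of vehicle-treated control cultures of the same strain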; settings: S. cerevisiae mlh1 strain growth inhibition, stronger effect = higher value
Summary of the method: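 Inhibition values reflect reduced yeast growth in the presence of compound, referenced to vehicle controls, using a strain chosen for its alteration in DNA repair or cell cycle control.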

[9] = NCI Yeast Anticancer Drug Screen. Data for the sgs1 strain (AID 173);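 further: 0% = growth of vehicle-only control cultures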; settings: S. cerevisiae sgs1 mutant, stronger effect = higher value
Summary of the method: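 Vehicle-treated cultures served as reference for growth inhibition of a yeast strain altered in DNA damage repair or cell cycle control after compound exposure.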

[10] = NCI Yeast Anticancer Drug Screen. Data for the mlh1 rad18 strain (AID 175); settings: S. cerevisiae mlh1 rad18 strain growth inhibition, stronger effect = higher value
Summary of the method: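 Inhibition values reflect reduced growth of mutant yeast versus vehicle-treated controls following compound exposure; the mutations affect DNA damage repair.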

[11] = NCI Yeast Anticancer Drug Screen. Data for the rad18 strain (AID 177); settings: S. cerevisiae rad18 mutant growth inhibition, stronger effect = higher value
Summary of the method: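 Steps: expose repair-mutant yeast to compound; measure growth; express as inhibition relative to vehicle control.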

[12] = NCI Yeast Anticancer Drug Screen. Data for the rad52 strain (AID 147);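 further: 0% = growth of vehicle-treated control cultures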; settings: S. cerevisiae rad52 mutant growth inhibition, stronger effect = higher value
Summary of the method: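 Inhibition of yeast growth, referenced to vehicle controls, was the measured output for a strain with defective DNA damage repair.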

[13] = NCI Yeast Anticancer Drug Screen. Data for the wt1 strain (AID 149);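 further: 0% = growth of vehicle-treated wt1 cultures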; settings: S. cerevisiae wt1 strain (SPY 50644) growth inhibition, stronger effect = higher value
Summary of the method: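 Compounds are added to wt1 yeast cultures. Growth is then measured. Inhibition is expressed relative to vehicle-treated controls.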

[14] = NCI Yeast Anticancer Drug Screen. Data for the rad50EPP+ strain (AID 151);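 further: 0% = growth of vehicle-treated control cultures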; settings: S. cerevisiae rad50 mutant strain, stronger effect = higher value
Summary of the method: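 Genetically defined yeast (rad50EPP+, DNA damage repair alteration) is grown with compound, and inhibition of growth is expressed relative to vehicle-treated controls.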

[15] = NCI Yeast Anticancer Drug Screen. Data for the mgt1 strain (AID 153); settings: S. cerevisiae mgt1 mutant growth inhibition, stronger effect = higher value
Summary of the method: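 In the mgt1 strain, test compounds were added and growth inhibition was determined relative to vehicle-treated controls.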

[16] = NCI Yeast Anticancer Drug Screen. Data for the rad50 strain (AID 155);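 further: 0% = growth of vehicle-only cultures of the same strain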; settings: S. cerevisiae rad50 strain growth inhibition, stronger effect = higher value
Summary of the method: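 Inhibition values express reduced yeast growth in compound-treated cultures relative to vehicle-treated controls.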

[17] = at 5.0 µM (retest, dose inferred, filed as 0.5)
[18] = at 50.0 µM (retest, dose inferred, filed as 5.0)

Measured: growth inhibition

CC(C)OC(=O)NNc1cc(Cl)ccc1Cl
active: [1]; at 100.0 µM 77% | [2]; at 100.0 µM 99% | [6]; at 50.0 µM 99% | [10]; [18] 89% | [10]; at 50.0 µM 75.2% | [11]; at 100.0 µM 86%
inactive: [1]; [17] 9% | [1]; at 11.0 µM 34% | [1]; at 33.0 µM 33% | [1]; [18] 20% | [1]; at 50.0 µM 36.4% | [2]; at 1.2 µM -4% | [2]; at 3.7 µM 3% | [2]; at 11.0 µM 20% | [2]; at 33.0 µM 48% | [3]; [17] 17% | [3]; [18] 48% | [3]; at 50.0 µM 44.2% | [4]; at 1.2 µM -1% | [4]; at 3.7 µM 4% | [4]; at 11.0 µM 29% | [4]; at 33.0 µM 50% | [4]; at 100.0 µM 59% | [5]; [17] 4% | [5]; [18] 21% | [5]; at 50.0 µM 26% | [6]; at 1.2 µM 4% | [6]; at 3.7 µM -1% | [6]; [17] 32% | [6]; at 11.0 µM 19% | [6]; at 33.0 µM 39% | [6]; [18] 60% | [6]; at 100.0 µM 47% | [7]; at 1.2 µM 3% | [7]; at 3.7 µM 4% | [7]; at 11.0 µM 23% | [7]; at 33.0 µM 29% | [7]; at 100.0 µM 35% | [8]; at 1.2 µM -1% | [8]; at 3.7 µM 8% | [8]; at 11.0 µM 41% | [8]; at 33.0 µM 50% | [8]; at 100.0 µM 58% | [9]; at 1.2 µM 0% | [9]; at 3.7 µM 10% | [9]; at 11.0 µM 44% | [9]; at 33.0 µM 44% | [9]; at 100.0 µM 54% | [10]; [17] 57% | [11]; at 1.2 µM 2% | [11]; at 3.7 µM 69% | [11]; at 11.0 µM 69% | [11]; at 33.0 µM 62%

CC(C)(CN1CCCCC1)C(=O)/C=C/c1c(Cl)cccc1Cl
inactive: [12]; at 1.2 µM 12% | [12]; at 3.7 µM 35% | [12]; at 11.0 µM 68% | [13]; at 1.2 µM 10% | [13]; at 3.7 µM 15% | [13]; at 11.0 µM 32% | [14]; at 1.2 µM -2% | [14]; at 3.7 µM 0% | [14]; at 11.0 µM 22% | [14]; at 33.0 µM 50% | [14]; at 100.0 µM 47% | [15]; at 1.2 µM 10% | [15]; at 3.7 µM 37% | [16]; at 1.2 µM 11% | [16]; at 3.7 µM 29% | [16]; [17] 2% | [16]; at 11.0 µM 67% | [1]; at 1.2 µM 16% | [1]; at 3.7 µM 20% | [1]; [17] 14% | [1]; at 11.0 µM 51% | [2]; at 1.2 µM 44% | [2]; at 3.7 µM 54% | [3]; [17] 21% | [4]; at 1.2 µM 30% | [4]; at 3.7 µM 54% | [5]; [17] 55% | [6]; at 1.2 µM 27% | [6]; at 3.7 µM 49% | [6]; [17] 9% | [7]; at 1.2 µM 19% | [7]; at 3.7 µM 28% | [8]; at 1.2 µM 1% | [8]; at 3.7 µM 14% | [8]; at 11.0 µM 38% | [9]; at 1.2 µM 0% | [9]; at 3.7 µM 38% | [10]; [17] 30% | [11]; at 1.2 µM 31% | [11]; at 3.7 µM 57%
active: [12]; at 33.0 µM 98% | [12]; at 100.0 µM 98% | [13]; at 33.0 µM 93% | [13]; at 100.0 µM 97% | [15]; at 11.0 µM 81% | [15]; at 33.0 µM 98% | [15]; at 100.0 µM 99% | [16]; at 33.0 µM 97% | [16]; [18] 99% | [16]; at 50.0 µM 75.8% | [16]; at 100.0 µM 97% | [1]; at 33.0 µM 94% | [1]; [18] 97% | [1]; at 50.0 µM 83.9% | [1]; at 100.0 µM 97% | [2]; at 11.0 µM 92% | [2]; at 33.0 µM 99% | [2]; at 100.0 µM 99% | [3]; [18] 98% | [3]; at 50.0 µM 86.9% | [4]; at 11.0 µM 79% | [4]; at 33.0 µM 93% | [4]; at 100.0 µM 98% | [5]; [18] 99% | [5]; at 50.0 µM 86.4% | [6]; at 11.0 µM 91% | [6]; at 33.0 µM 98% | [6]; [18] 99% | [6]; at 50.0 µM 88.8% | [6]; at 100.0 µM 98% | [7]; at 11.0 µM 71% | [7]; at 33.0 µM 98% | [7]; at 100.0 µM 98% | [8]; at 33.0 µM 90% | [8]; at 100.0 µM 97% | [9]; at 11.0 µM 73% | [9]; at 33.0 µM 98% | [9]; at 100.0 µM 98% | [10]; [18] 98% | [10]; at 50.0 µM 87.7% | [11]; at 11.0 µM 89% | [11]; at 33.0 µM 98% | [11]; at 100.0 µM 98%

CNC(=S)N/N=C(/C)CCC/C(C)=N/NC(=S)NC
active: [16]; at 11.0 µM 87% | [16]; at 33.0 µM 89% | [16]; at 100.0 µM 92% | [4]; at 1.2 µM 80% | [4]; at 3.7 µM 97% | [4]; at 11.0 µM 98% | [4]; at 33.0 µM 98% | [4]; at 100.0 µM 97% | [6]; [17] 70% | [6]; at 33.0 µM 73% | [6]; at 100.0 µM 74% | [7]; at 11.0 µM 78% | [7]; at 33.0 µM 72%
inactive: [12]; at 1.2 µM 28% | [12]; at 3.7 µM 54% | [12]; at 11.0 µM 64% | [12]; at 33.0 µM 64% | [12]; at 100.0 µM 68% | [13]; at 1.2 µM 1% | [13]; at 3.7 µM 35% | [13]; at 11.0 µM 48% | [13]; at 33.0 µM 45% | [13]; at 100.0 µM 44% | [14]; at 1.2 µM -9% | [14]; at 3.7 µM 17% | [14]; at 11.0 µM 37% | [14]; at 33.0 µM 59% | [14]; at 100.0 µM 43% | [15]; at 1.2 µM 3% | [15]; at 3.7 µM 12% | [15]; at 11.0 µM 22% | [15]; at 33.0 µM 22% | [15]; at 100.0 µM 32% | [16]; at 1.2 µM 36% | [16]; at 3.7 µM 67% | [16]; [17] 40% | [16]; [18] 37% | [16]; at 50.0 µM 66.8% | [1]; at 1.2 µM 27% | [1]; at 3.7 µM 42% | [1]; [17] 66% | [1]; at 11.0 µM 53% | [1]; at 33.0 µM 48% | [1]; [18] 55% | [1]; at 50.0 µM 43.4% | [1]; at 100.0 µM 35% | [2]; at 1.2 µM 30% | [2]; at 3.7 µM 44% | [2]; at 11.0 µM 61% | [2]; at 33.0 µM 61% | [2]; at 100.0 µM 52% | [3]; [17] 48% | [3]; [18] 53% | [3]; at 50.0 µM 66.5% | [5]; [17] 21% | [5]; [18] -2% | [5]; at 50.0 µM 27.2% | [6]; at 1.2 µM 43% | [6]; at 3.7 µM 62% | [6]; at 11.0 µM 65% | [6]; [18] 69% | [6]; at 50.0 µM 54.4% | [7]; at 1.2 µM 16% | [7]; at 3.7 µM 58% | [7]; at 100.0 µM 67% | [8]; at 1.2 µM -2% | [8]; at 3.7 µM 34% | [8]; at 11.0 µM 52% | [8]; at 33.0 µM 37% | [8]; at 100.0 µM 40% | [9]; at 1.2 µM 14% | [9]; at 3.7 µM 24% | [9]; at 11.0 µM 65% | [9]; at 33.0 µM 63% | [9]; at 100.0 µM 62% | [10]; [17] 55% | [10]; [18] 63% | [10]; at 50.0 µM 62.4% | [11]; at 1.2 µM 1% | [11]; at 3.7 µM 21% | [11]; at 11.0 µM 19% | [11]; at 33.0 µM 24% | [11]; at 100.0 µM 37%
